Results on 5 molecules are retold here after PubChem BioAssay.

The structures appear in SMILES notation. Active and inactive are the calls of the source.

Assay [1] deals with Human papillomavirus type 1a protein E7 (residues 44-93). Description: small molecules binding HPV E7 44-93 – biochemical, small-molecule microarray, residues 44-93, 635 nm fluorescence, primary screen (AID 1108).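 Note: E7 fragment applied at 1 µg/mL in TBST for 1 h at 4 C; score combines spot fluorescence with its signal to noise ratio.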 Particulars: fluorescence 635 nm, higher = more signal.
Assay [2] can be described thus: hepatitis C replication reporter changes, two-sided – Huh7 cells, luciferase reporter, HCV replication inhibitor project, primary screen (AID 1109).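 Note: huh7 hepatoma cells harbouring a luciferase neomycin HCV replicon reporter; luciferase luminescence as measure of HCV replicon replication; test concentration not given here.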 Particulars: Huh7 HCV replicon luciferase reporter, 48 h; higher = more signal. A general note: Reporter assays use an easily measured gene product as a stand-in for the process of interest.
The target of assay [3] is Left-right determination factor 2 (Homo sapiens) (UniProt O00292). Description: small molecules binding LEFTY2 protein – biochemical, small-molecule microarray, 635 nm fluorescence scan, primary screen (AID 1110). The settings on record: higher = more signal.
The target of assay [4] is Calmodulin-1 (Homo sapiens) (UniProt P0DP23). Briefly: small molecules binding calmodulin-1 with EGTA – biochemical, small-molecule microarray, Cy5-labelled CALM1, profiling panel (AID 1111).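 Note: labelled calmodulin applied in Tris saline Tween buffer holding calcium plus EGTA and DTT.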 The settings on record: Cy5-CALM1 binding fluorescence, higher = more signal.
The target is the same in assay [5]. Briefly: small molecules binding Ca-loaded calmodulin-1 – biochemical, small-molecule microarray, Cy5-labelled CALM1, plus calcium, artefact control for SMM control-protein annotation, profiling panel (AID 1112).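 Note: score merges spot fluorescence with signal to noise from triplicate slides.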 Particulars: Cy5-CALM1 binding fluorescence, higher = more signal.
A short description of assay [6]: probe aWnt5a binding to arrayed compounds – biochemical, biotinylated probe, 635/667 nm fluorescence, primary screen (AID 1113).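 Note: score merges 667 nm fluorescence intensity with signal-to-noise per printed feature.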 Particulars: small-molecule microarray, higher = more signal.
Assay [7] in a line: probe aShh binding to arrayed compounds – biochemical, biotinylated probe, 635/667 nm fluorescence, primary screen (AID 1114).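 Note: probe is biotin-labelled aShh protein from a stem cell growth factor screen; measures binding of labelled protein to compounds printed on the slide; score merges feature fluorescence at 667 nm with signal-to-noise.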 The settings on record: small-molecule microarray, higher = more signal.
Assay [8] is described as follows: probe aNog binding to arrayed compounds – biochemical, biotinylated probe, 635/667 nm fluorescence, primary screen (AID 1115).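 Note: probe is biotinylated aNog protein used at 0.15 µg/mL for 1 h at 4 C; z-score combines 667 nm fluorescence of each spot with its signal to noise.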 The settings on record: small-molecule microarray, higher = more signal.
The target in assay [9] is Torsin-1A-interacting protein 1 (Homo sapiens) (UniProt Q5JTV8). Description: compound microarray binding of lysate hLAP1 – cell lysate, small-molecule microarray, COS7 lysate, 635/667 nm fluorescence, primary screen (AID 1116). The settings on record: 635 nm fluorescence, higher = more signal.
The target of assay [10] is Alpha-bungarotoxin (Bungarus multicinctus) (UniProt P60615). Description: compounds binding labelled alpha-BTX control protein – biochemical, small-molecule microarray, Alexa647 label, 635/667 nm fluorescence, artefact control for SMM control protein annotation, profiling panel (AID 1117). Particulars: alpha-BTX-A647 binding fluorescence, higher = more signal.
Another assay deals with Albumin (Bos taurus) (UniProt P02769). Briefly: compounds binding labelled BSA control protein – biochemical, small-molecule microarray, Alexa647 label, 635/667 nm fluorescence, artefact control for SMM control protein annotation, profiling panel (AID 1118).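 Note: score merges 667 nm emission intensity and signal-to-noise per printed compound spot.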 Particulars: BSA-A647 binding, fluorescence 635 nm, higher = more signal.
Assay [11] in a line: probe aXIP binding to arrayed compounds – biochemical, NeuroSMM set, 635/667 nm fluorescence, primary screen (AID 1119).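 Note: probe is the protein aXip251-270 applied at 1 µg/mL to compound-printed slides; binding of probe to printed compounds measured as 667 nm fluorescence plus signal to noise.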 The settings on record: small-molecule microarray, higher = more signal, called active from +8 up or from −8 down.
Assay [12] in a line: probe aNOTCH3 binding on compound microarray – biochemical, small-molecule microarray, 635/667 nm fluorescence, primary screen (AID 1120).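 Note: probe is a biotin-tagged antibody raised against NOTCH3 rather than NOTCH3 protein; score merges spot fluorescence near 667 nm with spot signal to noise.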 Particulars: higher = more signal.
The nature of assay [13]: probe aNOTCH2 binding on compound microarray – biochemical, small-molecule microarray, 635/667 nm fluorescence, primary screen (AID 1121).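 Note: score merges feature fluorescence read at 667 nm with its signal to noise.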 Particulars: higher = more signal.
In assay [14] the target is Carbonic anhydrase 2 (Homo sapiens) (UniProt P00918). Briefly: compounds binding carbonic anhydrase 2 – biochemical, small-molecule microarray, Alexa647-labelled CAII, profiling panel (AID 1122). The settings on record: CAII-A647 binding fluorescence, higher = more signal.
A short description of assay [15]: COS7 lysate on small-molecule microarray, probe aHis, 635 nm (AID 1123).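 Note: z-score combines 667nm fluorescence intensity with signal-to-noise per printed compound spot.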 The settings on record: COS7 cell lysate, fluorescence, higher = more signal.
A short description of assay [16]: probe aLAP1 signal on lysate-treated microarray – cell lysate, small-molecule microarray, COS7 lysate, primary screen (AID 1124).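 Note: lysate comes from COS7 cells expressing LAP1 and is applied at 0.3 µg/mL; score merges spot fluorescence near 667 nm with signal-to-noise over triplicate slides.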 Particulars: probe aLAP1, fluorescence, higher = more signal.
Another assay has as its system Sam68 (KHDRBS1). Briefly: compounds binding KHDRBS1 protein – biochemical, small-molecule microarray, 635 nm fluorescence, primary screen (AID 1125).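 Note: score merges 667 nm channel intensity with signal to noise over triplicate slides.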 The settings on record: higher = more signal.
For assay [17], the system named is Chordin-like protein 2 (CHRDL2). Briefly: compounds binding chordin-like 2 – biochemical, small-molecule microarray, 635 nm fluorescence, primary screen (AID 1126).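 Note: printed compound slides probed with Chrdl2 protein at 4 µg/mL for 1 h at 4 C; score merges 667 nm emission intensity with signal to noise over three replicate slides.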 The settings on record: fluorescence 635 nm, higher = more signal.
Assay [18] concerns the target Concanavalin-A (Canavalia ensiformis) (UniProt P02866). Briefly: compounds binding concanavalin A lectin – biochemical, small-molecule microarray, Alexa647 label, 635 nm, artefact control for SMM control protein annotation, primary screen (AID 1127).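 Note: z combines 667 nm emission intensity with signal-to-noise across three replicate slides.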 Particulars: ConA-A647 binding fluorescence, higher = more signal.

Albumin (Bos taurus), sequence (P02769 whole entry, looked up): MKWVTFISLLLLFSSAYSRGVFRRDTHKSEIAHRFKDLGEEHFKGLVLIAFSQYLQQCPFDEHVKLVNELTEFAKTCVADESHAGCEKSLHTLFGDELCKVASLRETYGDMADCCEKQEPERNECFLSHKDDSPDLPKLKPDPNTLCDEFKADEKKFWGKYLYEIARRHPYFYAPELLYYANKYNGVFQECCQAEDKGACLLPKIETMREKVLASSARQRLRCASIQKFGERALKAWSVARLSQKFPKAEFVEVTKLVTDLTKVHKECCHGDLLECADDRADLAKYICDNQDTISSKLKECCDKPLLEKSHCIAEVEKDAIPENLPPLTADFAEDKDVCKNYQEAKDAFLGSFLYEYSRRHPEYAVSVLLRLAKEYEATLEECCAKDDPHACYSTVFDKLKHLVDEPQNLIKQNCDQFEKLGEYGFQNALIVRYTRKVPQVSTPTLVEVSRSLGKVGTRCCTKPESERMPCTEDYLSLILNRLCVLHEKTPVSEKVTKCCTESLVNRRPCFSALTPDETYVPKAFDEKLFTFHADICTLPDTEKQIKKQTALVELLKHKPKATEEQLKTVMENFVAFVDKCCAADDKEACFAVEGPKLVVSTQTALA
Torsin-1A-interacting protein 1 (Homo sapiens), sequence (Q5JTV8 whole entry, looked up): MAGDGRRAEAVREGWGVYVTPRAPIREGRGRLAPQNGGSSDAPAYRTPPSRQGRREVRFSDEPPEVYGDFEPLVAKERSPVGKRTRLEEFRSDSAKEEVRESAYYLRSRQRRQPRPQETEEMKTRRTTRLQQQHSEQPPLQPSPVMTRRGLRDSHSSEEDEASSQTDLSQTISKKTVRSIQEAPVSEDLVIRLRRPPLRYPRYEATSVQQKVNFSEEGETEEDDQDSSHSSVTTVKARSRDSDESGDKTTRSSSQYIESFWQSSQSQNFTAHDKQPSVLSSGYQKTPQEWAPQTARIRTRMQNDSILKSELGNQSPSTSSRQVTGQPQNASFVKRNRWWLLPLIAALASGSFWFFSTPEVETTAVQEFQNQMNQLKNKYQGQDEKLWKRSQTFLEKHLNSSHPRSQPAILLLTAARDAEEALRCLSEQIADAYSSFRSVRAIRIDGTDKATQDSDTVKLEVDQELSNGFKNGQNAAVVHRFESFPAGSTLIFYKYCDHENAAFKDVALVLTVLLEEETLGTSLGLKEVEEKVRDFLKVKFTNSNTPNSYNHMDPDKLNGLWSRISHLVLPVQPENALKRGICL
Left-right determination factor 2 (Homo sapiens), sequence (O00292 whole entry, looked up): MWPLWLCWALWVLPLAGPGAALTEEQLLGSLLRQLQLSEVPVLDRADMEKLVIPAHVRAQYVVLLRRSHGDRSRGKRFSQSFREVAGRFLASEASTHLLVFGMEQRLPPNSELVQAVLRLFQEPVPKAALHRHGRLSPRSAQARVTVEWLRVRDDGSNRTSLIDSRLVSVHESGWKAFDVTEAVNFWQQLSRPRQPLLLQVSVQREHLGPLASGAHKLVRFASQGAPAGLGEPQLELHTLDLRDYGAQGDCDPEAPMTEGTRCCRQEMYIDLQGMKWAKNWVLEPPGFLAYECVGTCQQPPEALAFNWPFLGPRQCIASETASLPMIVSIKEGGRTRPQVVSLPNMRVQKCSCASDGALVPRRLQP
Concanavalin-A (Canavalia ensiformis), sequence (P02866 whole entry, looked up): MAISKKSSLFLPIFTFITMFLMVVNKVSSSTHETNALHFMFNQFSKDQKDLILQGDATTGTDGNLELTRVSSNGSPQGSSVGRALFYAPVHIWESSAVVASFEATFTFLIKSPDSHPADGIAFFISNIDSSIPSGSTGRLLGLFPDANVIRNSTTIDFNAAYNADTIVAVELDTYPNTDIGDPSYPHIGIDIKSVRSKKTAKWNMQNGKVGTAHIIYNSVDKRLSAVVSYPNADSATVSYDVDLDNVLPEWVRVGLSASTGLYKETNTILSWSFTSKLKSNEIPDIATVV
Alpha-bungarotoxin (Bungarus multicinctus), sequence (P60615 whole entry, looked up): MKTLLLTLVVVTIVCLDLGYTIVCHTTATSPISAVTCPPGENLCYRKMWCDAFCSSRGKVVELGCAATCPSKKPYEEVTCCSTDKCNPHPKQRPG

Consider `COCCCNC(=O)[C@@]1(Cc2ccccc2)N=C(c2ccc(OCCCO)cc2)O[C@H]1c1ccccc1`, for which the composite z-score is 0.53 in assay [1]; -0.582 in assay [3]; 2.34 in assay [4]; 1.05 in assay [5]; -0.174 in [6]; -0.36 in [7]. The composite z-score was -0.442 in assay [8]; 1.96 in assay [9]; 2.34 in assay [10]; 0.893 with Albumin (Bos taurus); 0.374 in assay [12]; 0.308 in assay [13]. In addition, the composite z-score in assay [14] is 0.79; in assay [15], 2.9; in assay [16], -0.0127; in the assay with Sam68 (KHDRBS1), 1.29; in assay [17] it was -1.1; in [18] it was 1.12. In addition, the z-score in assay [2] is -1.39. Moreover, the composite Z-score in assay [11] was 1.14 (inactive).

Regarding `O=C1O[C@@H](c2ccccc2)[C@@H](c2ccccc2)N2[C@@H](c3ccccc3OCCO)[C@]3(C(=O)Nc4ccc(C#CC5=CCCCC5)cc43)[C@@H](C(=O)Nc3nc4ccccc4s3)[C@H]12`, the composite z-score in assay [1] is 1.4; in assay [3], 0.501; in assay [4], 1.32; in assay [5], 0.337; in [6] it was -0.0084; in [7], 0.356. Besides, the composite z-score was -0.167 in [8]; 0.705 in assay [9]; 1.32 in assay [10]; 0.778 in the assay with Albumin (Bos taurus); 0.0715 in [12]; -0.0583 in assay [13]. In addition, the composite z-score turned out to be 0.272 in assay [14]; 1.39 in assay [15]; 0.399 in [16]; 1.3 in the assay on Sam68 (KHDRBS1); 0.309 in assay [17]; 1.06 in [18]. Moreover, in assay [2], the z-score was -2.52. Also, in [11], the composite Z-score was 0.243 (inactive).

As for `C=C(COC)/C(=C/C[C@@H](OC(C)=O)c1ccc(CO)o1)c1cnc2ccccc2c1`, the composite z-score in assay [1] was 1.31; in assay [3], 1.07; in [4], 0.0708; in assay [5], -0.6; in assay [6], -0.0425; in [7] it was -0.0146. Further, the composite z-score stood at 0.256 in assay [8]; 2.19 in [9]; 2.76 in assay [10]; 0.555 with Albumin (Bos taurus); 0.25 in [12]; 0.0616 in [13]. For the same molecule, the composite z-score in assay [14] stood at 0.944; in assay [15], 0.229; in [16] it was 0.846; with Sam68 (KHDRBS1) it was 1.29; in assay [17], 1.39; in assay [18], 1.2. In addition, the z-score in [2] was -0.638. The composite Z-score in [11] is 0.319 (inactive).

For the molecule `C=CCOC(=O)[C@H]1[C@@H]2C(=O)O[C@@H](c3ccccc3)[C@@H](c3ccccc3)N2[C@@H](c2ccc(OCCOC(=O)[C@@H]3C[C@@H]4C(=O)N5CCC[C@H]5C(=O)N4[C@@H]3c3cccc(OCCO)c3)cc2)[C@]12C(=O)Nc1ccccc12`, the composite z-score in [1] is 0.862; in assay [3], 0.91; in assay [4], 0.551; in assay [5] it was 0.0319; in assay [6], 0.0079; in [7], 0.0381. The composite z-score is -0.378 in assay [8]; 0.834 in assay [9]; 1.34 in assay [10]; -0.292 with Albumin (Bos taurus); 0.336 in [12]; 0.0087 in assay [13]. The composite z-score came to 0.192 in assay [14]; 1.73 in assay [15]; 0.383 in [16]; 1.29 in the assay on Sam68 (KHDRBS1); 0.902 in [17]; 1.17 in [18]. This molecule showed a z-score in assay [2] of -1.24. The composite Z-score in assay [11] was 0.594 (inactive).

With `CN1C(=O)C2C=CC(C(O)Cc3ccccc3)N(Nc3ccccc3)C2C1=O` (stereo not given), the composite z-score in assay [1] is 0.343; in assay [3] it was -0.244; in assay [4], 1.08; in [5], 0.85; in assay [6] it was -0.0738; in [7], -0.153. For the same molecule, the composite z-score is 0.338 in assay [8]; 0.439 in [9]; 0.428 in assay [10]; 0.554 with Albumin (Bos taurus); -0.0311 in assay [12]; -0.0196 in assay [13]. Moreover, the composite z-score in [14] was 0.589; in assay [15] it was 3.06; in [16], -0.333; with Sam68 (KHDRBS1), -0.0158; in assay [17], -0.513; in assay [18], 0.672. The same molecule had a z-score in assay [2] of -0.12. In addition, in assay [11], the composite Z-score is -0.193 (inactive).
